Source: PubChem BioAssay (National Center for Advancing Translational Sciences (NCATS))
Sampled rows, rich in hits. Any-hit rate of the full collection: about 3.1%.
TSHR ag: TSH receptor (human) agonism; P16473; HEK293-CNG-TSHR cells (CNG channel as cAMP sensor), membrane potential dye, cAMP; Potency, µM (doses to about 57.1 µM), for the others: at the highest dose activation, hits mostly activators; 0.48% of 73,000 active; AID 926; active = well fitted activation curve with a large enough effect in the main read-out, with a control signal flat, not every such curve was filed as active; inconclusive = small, poorly fitted or top-dose-only effect, or a change in a side signal; inactive = no such curve, though single readings can be large or run the other way; % of control where 0% means no effect;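 also: the control signal comes from parental cells without the receptor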
Target sequence (P16473 whole entry, looked up): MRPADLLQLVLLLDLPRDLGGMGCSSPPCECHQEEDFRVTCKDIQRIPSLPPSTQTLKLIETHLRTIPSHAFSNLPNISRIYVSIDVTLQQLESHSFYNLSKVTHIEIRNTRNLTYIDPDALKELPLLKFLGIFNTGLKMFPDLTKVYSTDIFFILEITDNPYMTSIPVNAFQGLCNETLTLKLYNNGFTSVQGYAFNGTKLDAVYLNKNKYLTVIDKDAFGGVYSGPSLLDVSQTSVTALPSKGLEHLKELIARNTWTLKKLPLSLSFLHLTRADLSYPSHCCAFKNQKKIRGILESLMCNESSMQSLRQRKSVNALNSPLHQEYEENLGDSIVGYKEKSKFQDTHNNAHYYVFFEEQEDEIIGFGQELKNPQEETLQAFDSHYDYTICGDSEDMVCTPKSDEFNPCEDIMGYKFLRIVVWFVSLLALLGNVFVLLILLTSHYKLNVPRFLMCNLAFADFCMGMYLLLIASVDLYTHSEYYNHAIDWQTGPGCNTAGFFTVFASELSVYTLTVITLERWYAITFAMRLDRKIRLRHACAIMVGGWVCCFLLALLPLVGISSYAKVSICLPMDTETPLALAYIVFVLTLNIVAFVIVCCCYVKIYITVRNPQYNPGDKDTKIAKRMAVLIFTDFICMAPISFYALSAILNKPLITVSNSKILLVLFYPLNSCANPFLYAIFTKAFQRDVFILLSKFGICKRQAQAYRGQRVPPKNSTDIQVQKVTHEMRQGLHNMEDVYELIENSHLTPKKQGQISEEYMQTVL
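HEK 293 cells stably expressing TSHR and a cAMP-gated CNG channel; parental CNG-only cells as counterscreen. Cells preloaded 60 min with membrane potential dye plus 100 uM RO 20-1724, then compound 30 min; fluorescence read at 590 nm.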
p53ts 32C kill: cytotoxicity in p53ts cells at permissive temperature | 0.93% of 130,000 active | H1299-p53A138V at 32C, ATP luminescence viability, 24 h | Potency, µM (series often up to 46.1 µM), without a hit: at the top dose activity change, negative = cytotoxicity, hits mostly cytotoxic;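 also: 0% = DMSO and -100% = full killing by reference compound; nearly all actives have a fitted effect of over 55% in size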
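Viability by ATPlite luminescence after 24 h compound treatment (up to 46 uM) at the permissive 32C. Cells are H1299 carrying p53 A138V. Scale runs from DMSO basal to 100 uM tamoxifen as full kill; AC50 from Hill fits.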
IkB signaling: IkB pathway inhibition in ABC-DLBCL cells; Potency, µM (highest dose often 57.1 µM), inactives show top-dose IkBa stabilization activation; ABC-DLBCL IkBa-CBG/CBR dual luciferase ratio, 4 h; response scale: scaled: untreated 0%, proteasome inhibitor 100%; 0.04% of 110,000 active; active = well fitted curve in the direction sought with a large enough effect in the signal ratio, not every such curve was filed as active; inconclusive = small, poorly fitted or top-dose-only effect, or a change in a side signal; the % refers to the signal ratio;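 also: the direction sought is a rising ratio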
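In this assay, an IκBα–CBG68 fusion accumulates when IKK-driven degradation is blocked; native CBR normalizes for cell number. OCI-Ly3 cells were treated 4 h with compound and doxycycline, then green and red light read after Chroma-Glo addition.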
p53ts 39C tox: p53ts cell cytotoxicity, nonpermissive temperature; H1299-p53A138V viability at 39C, ATP luminescence, 24 h; Potency, µM (doses to about 46.1 µM), without a hit: top-dose activity change, negative = cell killing, actives largely listed as cytotoxic; 1.5% of 130,000 active; AID 902; also: % is scaled to controls: 0 for no effect and ±100 for the full control effect; nearly all actives have a fitted effect of over 55% in size
Peg3 imprint: inducers of genomic imprint erasure in mouse ES cells | AID 1948 | Potency, µM (highest dose often 60.7 µM), without a hit: at the top dose activity change, positive = activation, usual class: activators | 0.02% of 110,000 active | mouse ES Peg3-LacZ reporter, beta-gal luminescence, 40 h
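Readout: BetaGlo luminescence (5 min, room temp) for LacZ from the normally silent maternal Peg3 allele in female Peg3LacZ-Neo ES cells. Cells 300/well, 40 h, 37C, 5% CO2. Data normalized per plate to negative controls.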
HEK293 cAMP cs: counter-screen for TSHR agonists: cAMP increase in parental HEK293; parental HEK293 CNG cAMP sensor, membrane potential fluorescence; Potency, µM (doses to about 57.1 µM), without a hit: at the highest dose activation, usual class: activators; 2.5% of 73,000 active; AID 938; also: % of control where 0% means no effect; nearly all actives have a fitted effect of over 55% in size
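Parental HEK 293 cells stably expressing a cAMP-gated CNG channel were loaded with membrane potential dye containing 100 uM RO 20-1724 for 60 min. Compound added for 30 min; depolarization read as fluorescence intensity at 590 nm.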
Starred values were filed as active, the others as inactive; ? = inconclusive; nt = no result shown; ! = not confirmed by another sample; [ ] = another dose, or the depositor's remark. Unless noted, calls follow the shape of the dose curve; as a rule, active = well fitted curve in the direction sought with a large enough effect; inconclusive = small, poorly fitted or top-dose-only effect, or another doubt; inactive = no such curve, though single readings can be large; an effect the other way counts as inactive or inconclusive. Potency is read from the fitted curve at half-maximal effect.

SMILES | TSHR ag | p53ts 32C kill | IkB signaling | p53ts 39C tox | Peg3 imprint | HEK293 cAMP cs
CNC(=O)CCc1nc(-c2ccc(C(C)(C)C)cc2)no1 | 9% | 13µM* | 2% | ? | -26% | 27%
Cc1ccc2nc(-c3ccc(C)c(NC(=O)CSc4ccc(Cl)cc4)c3)oc2c1 | nt | -19% | -2% | -20% | 9%[10.9 µM] | nt
COc1ccccc1Nc1nn2c(=O)c3ccc(C(=O)NCCC4=CCCCC4)cc3nc2s1 | nt | 5µM* | ? | 3.2µM* | -37%[10.9 µM] | nt
O=C(CSc1nnnn1Cc1ccccc1)Nc1ccc2c(c1)OCO2 | -2% | -3% | 0% | -4% | -4% | 18%
Cc1cccc(-c2noc(CN(C(=O)c3ccc4c(c3)OCO4)C(C)C)n2)c1 | ? | 13% | ? | -11% | 5% | 32µM*
O=C(CCS(=O)(=O)c1nc(-c2ccc3c(c2)OCO3)cc(C(F)(F)F)n1)Nc1ccc(F)c(Cl)c1 | nt | ? | ? | 35% | -10%[10.9 µM] | nt
COc1ccc(OC)c(C(C(=O)NCc2ccco2)N(C(=O)Cn2nnc3ccccc32)C(C)C)c1 (stereo not drawn) | ? | 12% | 1% | 0% | -11% | 16µM*
Cc1ccc(C(=O)CSc2nc(C)cc(SCc3nnc(-c4ccccc4)o3)n2)cc1 | ? | 2% | ? | -7% | nt | 7.9µM*
O=S(=O)(N1CCCCC1)n1c(Cc2ccccc2)nc2ccccc21 | ? | 30% | ? | 25% | -17% | 32µM*
CC(C)CN(CC#N)CC(C)C | -1%[11.4 µM] | 0%[9.22 µM] | 0%[11.4 µM] | 2%[9.22 µM] | -14%[10.9 µM] | 0%[11.4 µM]
Cc1cccc(-c2nnc(SCc3nc4ccccc4[nH]3)n2Cc2ccco2)c1 | ? | 1% | ? | 25% | -13% | 13µM*
OC[C@@H]1O[C@@H](n2cnc3cncnc32)[C@@H](O)[C@H]1O | -10% | -18% | -13% | 2% | nt | 17%
CCOC(=O)c1ccc(NC(=O)c2nsc3ccccc23)cc1 | nt | ? | ? | 13µM* | -47%[10.9 µM] | nt
Cc1ccc(-c2nc(C(=O)NC3CCCCCC3)no2)cc1 | ? | 13% | ? | 12% | -24% | 20µM*
CCOC(=O)C1=C(CS(=O)(=O)c2c(C)cc(C)cc2C)NC(=O)NC1c1cccc(OC)c1 (stereo not drawn) | nt | 8% | ? | 22% | ? | nt
COc1ccc(-n2nc(C(=O)NCCc3ccc(Cl)cc3)c3c4ccccc4n(C)c3c2=O)cc1 | nt | -7% | ? | ? | 10%[10.9 µM] | nt
Cc1ccc(-n2nc(C(=O)NCc3ccco3)c3c4ccccc4n(C)c3c2=O)cc1 | ? | -18% | 4% | -3% | 11% | 4µM*
Cc1ccc(C(C(=O)NCc2ccco2)N(CCc2ccccc2)C(=O)Cn2nnc3ccccc32)o1 (stereo not drawn) | ? | 23% | ? | 17% | -18% | 13µM*
Cc1ccc(C)c(N2CCN(c3cnn(-c4nc5ccccc5s4)c(=O)c3Cl)CC2)c1 | nt | nt | nt | -13% | nt | nt
COc1ccc(Cl)cc1NC(=O)CCS(=O)(=O)c1cccc2nonc12 | nt | -24% | ? | 14% | -8%[10.9 µM] | nt
COc1ccccc1NC(=O)N1CCOc2ccccc21 | nt | 4% | ? | 7% | -17%[10.9 µM] | nt
O=c1c(-c2ccc3c(c2)OCCO3)coc2cc(O)cc(O)c12 | ? | 13µM* | ? | 7.9µM* | -55% | ?
CC1CCN(C(=O)COC(=O)c2cc3ccccc3cc2O)CC1 | ? | -7% | ? | -12% | -55% | 0.2µM*
c1ccc(-c2cccc(N3CCC4(CCNCC4)CC3)c2)cc1 | ? | -7% | -4%[11.4 µM] | 16µM* | nt | -32%
O=S(=O)(Nc1cccc(F)c1)c1ccc2[nH]c3c(c2c1)CCCCC3 | nt | 24% | ? | ? | -6%[10.9 µM] | nt
SMILES | TSHR ag | p53ts 32C kill | IkB signaling | p53ts 39C tox | Peg3 imprint | HEK293 cAMP cs
CCN1CCN(c2c(Cl)cccc2NC(=O)c2ccco2)CC1 | 8% | 1% | -4% | 10% | -3% | 2%
O=C(OCC(=O)N1CCCCCC1)c1n[nH]c(=O)c2ccccc12 | -2% | -3% | 0% | -2% | -14% | -5%
CC(C)Cn1c(=O)c2ccccc2n2c(CCC(=O)NCc3ccc(Cl)cc3)nnc12 | nt | 6% | -4% | -20% | -6%[10.9 µM] | nt
COc1ccc(C)cc1Nc1cc(C)nc2nc(C)nn12 | 9% | -3% | -4% | 5% | -22% | 12%
COc1ccc(C2C3=C(CC(c4ccco4)CC3=O)Nc3ccccc3N2C(C)=O)cc1 (stereo not drawn) | 4% | 12% | 0% | 9% | -8% | 7%
CN(C)c1ccc(NC(=O)Cn2nnc3sc4c(c3c2=O)CCC(C(C)(C)C)C4)cc1 (stereo not drawn) | nt | 8% | 0% | -18% | -7%[10.9 µM] | nt
C[C@@H](COc1ccc(/C=C\c2ccccc2)cc1)[N+](C)(C)C | 10% | 32% | -23% | -11% | nt | 14%
CC(C(=O)NCc1ccccc1F)n1ccc2cc(S(=O)(=O)N3CCCC3)ccc21 (stereo not drawn) | nt | 6% | ? | -21% | ? | nt
CCCCCN=c1ccn(Cc2ccccc2)c2ccccc12 | ? | -21% | ? | ? | -20% | 16µM*
COc1ccc(Cn2nnnc2C(C(C)C)N2CCN(c3ccccc3OC)CC2)cc1 (stereo not drawn) | ? | 1% | 2% | -16% | -7% | 13µM*
CCOC(=O)C1CCCN(S(=O)(=O)c2cn(C)c(=O)n(C)c2=O)C1 (stereo not drawn) | -2% | 8% | 2% | 30% | -10% | 8%
Cc1nc(S(=O)(=O)N2CCN(c3ccc(Cl)cc3)CC2)cn1C | nt | -10% | 0% | -14% | -12%[10.9 µM] | nt
Cc1ccc(C(=O)Nc2cccc(C(=O)O)c2)cc1S(=O)(=O)N1CCCCC1 | 0%[11.4 µM] | 13µM* | 2% | ? | -90% | 16%[11.4 µM]
Cc1cc(C)cc(C(=O)Nc2ccc(-c3nc4ncccc4o3)cc2)c1 | nt | -22% | ? | 10µM* | -6%[10.9 µM] | nt
COc1ccc(OC)c(NC(=O)c2cc3ccccc3o2)c1 | ? | -7% | -1% | 2% | -11% | 32µM*
Cc1oc(-c2ccccc2F)nc1CS(=O)(=O)CC(=O)N1CCOCC1 | ? | 7% | -3% | 2% | -9% | 32µM*
Nc1c(C(=O)Nc2ccc(C(=O)O)cc2)sc2nc3c(cc12)CCCC3 | nt | ? | ? | ? | -10%[10.9 µM] | nt
COc1ccc(C2C(C(=O)N3CC(C)CC(C)C3)c3ccccc3C(=O)N2C)cc1 (stereo not drawn) | ? | 1% | 0% | -3% | -6% | 16µM*
